Compound activity (PubChem)
Pf growth 48h: inhibits P. falciparum growth in the first generation, 48 h; P. falciparum luciferase growth in erythrocytes, 48 h; 310,000 compounds, 5.9% hits; Potency, µM (top dose mostly 28.7 µM), inactives show top-dose activity change, negative = inhibition, usual class: inhibitors; AID 504832; also: potency is read from the fitted curve at half-maximal effect; % is scaled to controls: 0 for no effect and ±100 for the full control effect
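Growth was read as firefly luciferase luminescence after a 48 h, 37 C, 5% CO2 exposure of compounds to reporter-bearing P. falciparum cultures (0.1% parasitemia, 2% hematocrit final) in Albumax-supplemented RPMI 1640.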
Pf growth 96h: P. falciparum growth inhibition at 96 hour, primary screen for plastid delayed-death inhibitors; Potency, µM (series often up to 28.7 µM), without a hit: at the highest dose activity change, negative = inhibition, most hits filed as inhibitors; P. falciparum luciferase reporter growth, 96 h; 320,000 compounds, 6.9% hits; also: potency is read from the fitted curve at half-maximal effect; % is scaled to controls: 0 for no effect and ±100 for the full control effect
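Readout is luminescence from an integrated firefly luciferase in P. falciparum. Red cells, 2% hematocrit and 0.05% parasitemia final, were cultured with compound through two parasite generations (96 hours) at 37 C, 5% CO2.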
LASV entry inh: inhibitors of Lassa virus binding or cell entry. Lassa virus pseudotype entry inhibition, cell reporter. Potency, µM (titrated, usually from 37.9 µM), without a hit: at the top dose activity change, negative = inhibition, usual class: inhibitors. 300,000 compounds, 1.2% hits. AID 540256; calls by dose curve; tested in HEK293 cells; also: potency is read from the fitted curve at half-maximal effect; % is scaled to controls: 0 for no effect and ±100 for the full control effect; nearly all actives have a fitted effect of over 50% in size
CHX counter: counter-screen for Shiga toxin inhibitors: cycloheximide protein synthesis inhibition. cell reporter, cycloheximide protein synthesis inhibition counterscreen. max response, %. 300,000 compounds, 12% hits. AID 2314; in the data active = max response mostly above about 13%, no sharp cut-off; inactive = mostly below about 14%; also: read at 38.3 µM for the half of the compounds with a filed dose; 0% is about no effect
MARV entry inh: Marburg virus entry inhibition; Marburg virus pseudotyped entry inhibition, cell reporter; Potency, µM (highest dose often 37.8 µM), for the others: top-dose activity change, negative = inhibition, most hits filed as inhibitors; 300,000 compounds, 1.8% hits; calls by dose curve; tested in HEK293 cells; also: potency is read from the fitted curve at half-maximal effect; % is scaled to controls: 0 for no effect and ±100 for the full control effect
Shiga toxin inh: Shiga toxin inhibition | inhibition, % at 38.7 µM | AID 2315 | 290,000 compounds, 9.2% hits | Vero cells, Shiga toxin protein synthesis inhibition reporter; in the data active = inhibition mostly above about 28%, no sharp cut-off; inactive = mostly below about 43%; also: 0% is about no effect
* = called active by the depositor; ? = inconclusive; . = not tested or not shown; + = active, no number; [ ] = dose if it differs, or a comment. An excerpt weighted towards active compounds, which were near 19% of everything screened. Unless noted, calls follow the shape of the dose curve; as a rule, active = well fitted inhibition curve with a large enough effect; inconclusive = small, poorly fitted or top-dose-only effect, or another doubt; inactive = no such curve, though single readings can be large or run the other way.

SMILES	Pf growth 48h	Pf growth 96h	LASV entry inh	CHX counter	MARV entry inh	Shiga toxin inh
O=C(N/N=C/c1ccc(-c2ccccc2Cl)o1)c1ccccc1	?	-4.7%	?	31.6*	?	68.6*
CCCOC(=O)c1ccc(NC(=O)Cn2nnc3sc4c(c3c2=O)CCC(C(C)(C)C)C4)cc1 (stereo unspecified)	.	.	1.3%[46.1 µM]	.	?	.
COc1ccc(C(=O)NC(=S)N(C)Cc2ccccc2)cc1Br	?	28.8%	-6.6%[46.1 µM]	13.2	?	-4.8
CCOC(=O)C1=C(CSc2nc(CC)c(C)cc2C#N)OC(N)=C(C#N)C1c1ccccc1 (stereo unspecified)	.	1.7%	-19.3%	1.2	-22.6%	-10.6
CC1(C)Cc2c(cnn2-c2ccc(F)cc2)C(NC(=O)c2ccc(=O)oc2)C1 (stereo unspecified)	?	?	5.6%	22.4*	?	57.2
CN(Cc1ccccc1)C(=O)c1ccc(NC(=O)Cc2cccc(NC(=O)C3CCCN(C(=O)CCc4ccccc4)C3)c2)cc1 (stereo unspecified)	3.7µM*	1.47µM*	.	.	.	.
O=C(NCCOc1ccccc1)c1cccc(S(=O)(=O)NCc2ccccc2)c1	-14.1%	-0.3%	?	.	?	.
CC(C)CCn1c(=O)c2ccccc2n2c(CN3C(=O)NC4(CCC(C)CC4)C3=O)nnc12 (stereo unspecified)	?	.	?	-3.6	2.3%[46.1 µM]	-2.9
CCN1C(=O)N(CC)C(O)(c2ccccc2)C1(O)c1ccccc1 (stereo unspecified)	16.7%	.	8.1%	-0.3	25.7%	-6.1
COC(=O)/C=C1/S/C(=N/NC(=O)c2ccccc2OC)NC1=O	?	11.7µM*	15.4%[46.1 µM]	-2.5	-6.2%[46.1 µM]	-3.4
COc1ccc(C2(C)NC(=O)N(CC(=O)Nc3ccc(Br)cc3F)C2=O)cc1OC (stereo unspecified)	?	3.7µM*	-7.2%[46.1 µM]	0.8	?	-6.0
O=C(O)c1cc(-c2cccs2)nn1-c1ccccc1	6.2%	28.5%	4.2%[46.1 µM]	-1.8	?	-2.3
CCOC(=O)c1cnc2c(N=Nc3cccc(Cl)c3)c(N)nn2c1N	12.8%	0.657µM*	.	7.3	-0.9%	-5.7
CC(C)OCCCn1c(=O)c2ccccc2n2c(CCC(=O)NC3CCN(Cc4ccccc4)CC3)nnc12	?	14.7µM*	0.5%[46.1 µM]	-2.9	-20.3%[46.1 µM]	-9.9
N#Cc1nc(-c2ccccc2F)oc1NCc1ccccc1	.	?	.	18.1*	.	25.8
CCS(=O)(=O)N1Cc2ccccc2CC1C(=O)Nc1nc2c(C)cccc2s1 (stereo unspecified)	36.2%	?	-1.1%	27.4*	3.6%	60.5*
Cc1ccc(S(=O)(=O)c2nc(-c3ccccc3)oc2N2CCCC2)cc1	11.5%	?	.	.	.	.
CCc1c(C)nc(SCC(=O)N2CCCCC2C)[nH]c1=O (stereo unspecified)	-1.5%	7.38µM*	.	2.6	.	9.8
CCN(CC)c1ccc(/C=N/O)cc1	32.3%	63.3%	.	16.7*	.	40.6
COc1ccc(/C=N/Nc2nc(-c3ccc(C)cc3)c(NC(C)=O)s2)cc1OC	1.17µM*	1.17µM*	10.8%	33.6*	-23.5%	54.9*
CC(C)(C)c1ccc(C(=O)NCCCNC(=O)c2ccco2)cc1	?	-0.7%	?	-1.6	4.4%[46.1 µM]	4.5
Cc1noc(C)c1CSc1nc2ccccc2c(=O)n1-c1ccccc1	.	-21.0%	?	1.1	?	-12.9
CCn1ncc(/C=C/C(=O)C2CC2)c1C	12.7%	4.2%	15.4%	23.7	?	+
Cc1cc(C(F)(F)F)nn1CC(=O)N1CCOCC1	8.4%	.	1.2%	-2.1	-17.6%	39.8
O=C(CCN1C(=O)c2ccccc2Sc2ncccc21)Nc1ccc(F)cc1	.	.	10.1%[46.1 µM]	.	.	.
SMILES	Pf growth 48h	Pf growth 96h	LASV entry inh	CHX counter	MARV entry inh	Shiga toxin inh
O=S(=O)(NCc1ccccc1)c1cnc[nH]1	4.3%	?	-3.5%	-3.1	1.2%[46.1 µM]	-13.7
COc1ccccc1CN1CC(C(=O)N2CCC(C(=O)c3ccccc3)CC2)CCC1=O (stereo unspecified)	?	25.0%	.	35.5*	.	58.5*
Cc1cc2nc(C3CCN(CC4COc5ccccc5O4)CC3)[nH]c2cc1C (stereo unspecified)	13.1µM*	6.4%	.	-0.9	.	12.3
CCCSc1nc2cc(C)c(C)cc2n1CC(C)O (stereo unspecified)	30.7%	27.1%	7.9%	26.3*	0.0%[46.1 µM]	72.5*
O=C(Nc1ccc(C(=O)N2CCN(c3ccccc3F)CC2)cc1)C1=CSCCO1	-3.9%	-3.3%	.	25.8*	.	31.0*
O=C(/C=N/O)NCC1CCNCC1	0.0%	-7.3%	0.3%	-0.9	-0.8%	-6.3
CCc1ccc(S(=O)(=O)c2cn(C)c3ccc(C)cc3c2=O)cc1	.	.	-2.7%[46.1 µM]	.	5.1%[46.1 µM]	.
CN(c1cccc(Cl)c1)S(=O)(=O)c1cccc(C(=O)Nc2nc3ccccc3[nH]2)c1	14.7µM*	?	?	24.2*	22.4µM*	31.7
COc1ccccc1N1CCN(Cc2cc(C)c(C)cc2O)CC1	.	0.329µM*	-7.2%	6.1	?	-4.0
NC(=Nc1ccc(Br)cc1)c1ccccc1	37.1%	8.7%	.	19.7*	.	76.0*
CCn1c(SC)nnc1-c1c[nH]c2ccccc12	.	-3.2%	.	21.0	.	38.3
Nc1ccc[n+](Cc2ccccn2)c1	.	.	15.6%	-2.4	?	-2.3
COC(=O)CCCCC(=O)C1C(=O)CC(C)(C)C(C(=O)OC)C1=O (stereo unspecified)	-11.2%	.	1.6%	-3.3	6.0%	-18.2
CC1(C)CC(=O)c2cnc(N3CCc4ccccc43)nc2C1	188.6%	184.5%	-26.1%	50.6*	0.0%[14.2 µM]	88.2*
Cc1sc2nc(-c3ccccn3)[nH]c(=O)c2c1-c1ccccc1	1.47µM*	?	?	70.9*	?	113.8*
O=C(/C=C/c1ccc([N+](=O)[O-])cc1)NC1CC2CCC1C2 (stereo unspecified)	-5.3%	-10.6%	-2.3%	43.2*	5.3%[46.1 µM]	48.8*
O=C(CSc1ccc(-c2ccco2)nn1)Nc1ccc(F)cc1F	1.3%	-3.2%	?	0.5	-28.4%	32.6
CCCN(CCC)CCCNC(=O)c1cc2cc3ccc(OC)cc3nc2o1	?	-1.1%	-24.0%	1.9	?	-11.7
CCOc1cc(/C=C(/C#N)c2nc3ccccc3[nH]2)ccc1OCc1ccc(C(=O)O)o1	?	8.4%	4.3%	8.0	-4.1%	30.1
COc1cccc(C(=O)N(C)CC(=O)Nc2ccc(F)c(F)c2F)c1	14.2%[0.00184 µM]	16.9%	25.6%[46.1 µM]	-5.9	18.3%[46.1 µM]	-7.0
COc1cc(/C=C(\C#N)c2ccccn2)ccc1OCC(=O)Nc1c(Cl)cccc1Cl	-26.4%	-12.6%	?	-0.9	2.1%	8.9
COc1ccccc1-c1nnc(-c2ccc(N3CCOCC3)cc2)o1	?	1.65µM*	0.2%	34.9*	?	61.6*
O=C1Nc2ccccc2C1Cc1ccccn1 (stereo unspecified)	0.3%	1.4%	19.8%	-2.5	3.8%	-0.5
